Rows were chosen to be rich in hits. Some 2.1% of all compounds tested hit in one or more screens of this group.
Abeta rescue: A-beta toxicity reversal in yeast; Potency, µM (titrated, usually from 46.1 µM), most hits filed as activators; yeast expressing A-beta42, growth rescue, OD600, 48 h; response scale: 0% DMSO, 100% iron-clioquinol control; AID 1347071; hit rate 0.063% among 410,000; also: nearly all actives have a fitted effect of over 55% in size
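Yeast growth medium received pinned compounds, then yeast cells expressing toxic A-beta were added; plates incubated at 30 C for 48 hr. Growth read as absorbance at 600 nm, normalized to DMSO and equimolar FeCl3 plus clioquinol controls.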
aSyn rescue: inhibitors of alpha-synuclein toxicity in yeast; Yeast expressing alpha-synuclein, growth rescue, BacTiter-Glo, 24 h; Potency, µM (highest dose often 46.1 µM), inactives show at the top dose growth rescue (activation), most hits filed as activators; hit rate 0.14% among 370,000; AID 652106; also: % of control where 0% means no effect; nearly all actives have a fitted effect of over 65% in size
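Readout is rescue of growth in alpha-synuclein-expressing yeast, so inhibitors of toxicity appear as activators. Growth after 24 hr at 30 deg C in galactose medium is quantified by luminescence.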
TDP43 rescue: inhibitors of TDP-43 toxicity in yeast | TDP-43 expressing yeast growth rescue, BacTiter-Glo, 24 h | Potency, µM (top dose mostly 46.1 µM), for inactives: top-dose growth rescue (activation), hits mostly activators | hit rate 1.8% among 410,000; also: % of control where 0% means no effect; nearly all actives have a fitted effect of over 50% in size
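In this qHTS, compounds that restore growth of yeast expressing TDP-43 appear as activators. Cells (OD600=0.02, galactose medium, raffinose-pregrown) are incubated with compound 24 hr at 30 deg C and growth is quantified by BacTiter-Glo.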
FUS suppressor: rescues growth of FUS-expressing yeast | hit rate 0.24% among 390,000 | S. cerevisiae FUS-expressing, growth rescue, OD600, 24 h | Potency, µM (top dose mostly 76.6 µM), hits mostly activators | AID 1347120;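 also: plate controls were DMSO vehicle for no effect and reference control for full effect; nearly all actives have a fitted effect of over 55% in size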
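Toxicity suppression screen in FUS-yeast. Cells induced with 2% galactose, starting OD 0.005, treated 24hr at 30C with compounds at multiple final concentrations; growth by OD600.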
An asterisk follows results filed as active; i = inactive; ? = inconclusive; · = no result shown. Calls follow the shape of the dose curve; as a rule, active = well fitted curve in the direction sought with a large enough effect; inconclusive = small, poorly fitted or top-dose-only effect, or another doubt; inactive = no such curve, though single readings can be large; an effect the other way counts as inactive or inconclusive. Potency is read from the fitted curve at half-maximal effect.

SMILES	Abeta rescue	aSyn rescue	TDP43 rescue	FUS suppressor
S=C(NCc1ccccc1)NC1CCSc2ccccc21 (stereo not drawn)	?	1%	?	i
COc1ccc(C=O)cc1C1=CC(=O)C[C@H](c2ccc(Cl)cc2)C1	i	3%	20µM*	?
CCCN(CCC)C(=O)CSc1c2c(nc3ccc(Cl)cc13)CCCC2	i	·	20µM*	i
COc1ccc(CC(=O)O/N=C(\N)c2ccncc2)cc1	i	2%	9%	i
Cc1nc(Cl)sc1C(=O)Nc1ccc(F)cc1	i	-2%	3%	i
Cc1cc(SCC(=O)NC(=O)NCc2ccco2)nc2ccccc12	i	-1%	?	?
COc1cc(-c2nc3ccccn3c2/N=C/c2cc(OC)c(O)cc2Cl)ccc1O	i	-11%	21%	i
COc1ccc(-n2cnc3cc(C(=O)NC4CCCCCC4)ccc32)cc1	i	·	35µM*	i
CCC(=O)Nc1cccc(C(=O)OCc2cccc([N+](=O)[O-])c2)c1	i	-9%	11µM*	i
CC(=O)c1cccc(NC(=O)C2(C)Cc3c(-c4ccccc4)ccnc3O2)c1 (stereo not drawn)	i	-3%	20µM*	i
CC(Sc1nnc(NC2CC2)s1)C(=O)Nc1ccc(N2CCOCC2)cc1 (stereo not drawn)	i	5%	?	i
CC(=O)Oc1ccc2c3c(c(=O)oc2c1)CCCC3	?	6%	?	i
O=C(c1ccncc1)N1CC[C@H]2[C@H](CCCN2Cc2cc(F)cc(F)c2)C1	·	·	·	i
COc1ccc2c(c1)c1nnc(SCC(=O)N3C(C)CCCC3C)nc1n2C (stereo not drawn)	i	8%	14µM*	i
CC(C)(C)C(=O)O/N=C(\N)c1c(Cl)cccc1Cl	i	3%	13µM*	i
COC(=O)CS(=O)(=O)c1nc2ccccc2nc1N1CCCCC1	i	·	20µM*	i
NC(Cc1ccc(F)cc1)c1csc(Nc2ccc(C(F)(F)F)cn2)n1 (stereo not drawn)	i	-40%	4%	i
Cn1c(=O)n(CCc2ccccc2)c(=O)c2c1nc1n2CCCN1CCc1ccccc1	i	1%	13µM*	i
CCCCn1nnnc1C(c1cc2ccccc2o1)N1CCN(C(=O)OC(C)(C)C)CC1 (stereo not drawn)	i	13%	-6%	i
CC(C)CC(N)c1csc(NC(=O)NCCc2ccccc2)n1 (stereo not drawn)	i	2%	12%	i
CCc1ccc(C2=Nn3c(nnc3-c3cccs3)SC2)cc1	i	0%	11µM*	i
Cc1ccc(C2CC(=O)Nc3c2ccc2ccccc32)cc1[N+](=O)[O-] (stereo not drawn)	i	11%	25µM*	i
CCOC1(c2ccccc2)OC(=O)c2ccccc21 (stereo not drawn)	i	-13%	4%	i
COC(=O)c1cn(NC(=O)c2cnccn2)c(=O)c2ccccc12	i	22µM*	?	i
COc1cccc(/C=C/C(=O)c2cccc([N+](=O)[O-])c2)c1	i	18%	10%	i
SMILES	Abeta rescue	aSyn rescue	TDP43 rescue	FUS suppressor
COC(=O)c1ccc2nc(-c3ccccc3)c(Cc3ccccc3OC)n2c1	i	-6%	35µM*	i
Cc1ccccc1NC(=O)c1cc(=O)c2ccccc2o1	i	-10%	13µM*	i
COc1ccc(CC(=O)O/N=C(\N)c2ccc(C)cc2)cc1	i	4%	7.9µM*	i
O=[N+]([O-])c1ccc2nc(COCc3nc4ccccc4[nH]3)[nH]c2c1	·	·	·	i
C=C(C)C(=O)N1CC2(CC(c3cccc(NC(=O)CC(c4ccccc4)c4ccccc4)c3)=NO2)C[C@H]1C(N)=O (stereo partly drawn)	i	11%	-12%	32µM*
COc1ccc2nc(N(Cc3cccnc3)C(=O)COc3ccccc3)sc2c1	i	·	16µM*	i
O=C(CS(=O)(=O)c1nc(-c2ccc(Cl)cc2)cn1-c1ccccc1)Nc1cccc(Cl)c1	i	·	?	?
